Reference: PubChem BioAssay (NCI)
This is part of a sample that, as a whole, favours compounds with a hit. Of some 83,000 tested, about 20% had one in any assay.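 In brief: 96-well plates, 48 h treatment, single concentration, percent growth endpoint.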 Unmarked numbers belong to inactive results. Active and inactive are the calls of the source. Rule for the calls: active = growth percent below 10; inactive = the rest.

Test system: OVCAR-4 ovarian
Assay: NCI-60 one-dose screen, 48 h (100 = growth as untreated, 0 = no growth, -100 = all killed)
Conditions: 10 µM unless noted

SMILES	growth
CCOc1ccc(NC(=O)Nc2cc(C(C)C)ccc2C)cc1	44.6%
NS(=O)(=O)c1ccc(-n2nc(-c3ccc(Cl)cc3)ccc2=O)cc1	100%
COC(OC)C1(c2ccccc2)NC(=O)NC1=O (stereo not drawn)	113%
CC1=C[S+](c2ccccc2)c2cccc3cc4ccccc4c1c23 (stereo not drawn)	17.4%
O=C(Nc1ccccc1F)Nc1ccccc1Cl	73%
O=C(C[n+]1ccccc1Cl)c1ccc2c(c1)CCCC2	83.6%
COc1cc(-c2nc3sc(C)cn3c2/C=C2\C(=O)Nc3ccccc32)c(Br)c(OC)c1OC	54.4%
CC1(C)N=C(N)N=C(N)N1c1cccc(CCCCc2ccccc2)c1	7.12% (active)
COc1ccc(/C=C2\CS(=O)(=O)C/C(=C\c3ccc(OC)cc3)C2=O)cc1	12.3%
CN1CCN(CC(O)COc2c(Br)c(Br)c(Br)c3c2OC(C)(C)C3)CC1 (stereo not drawn)	82.3%
CC1(C)N=C(N)N=C(N)N1c1ccc(OCC(=O)Nc2ccccc2)c(Cl)c1	46.1%
COc1ccc2c(c1)nnc1c3cccnc3[nH]c21	14.8%
CC(=O)N[C@@H](CNC(=O)c1cc(NC(=O)c2cc(NC(=O)c3cc(NC(=O)c4nccn4C)cn3C)cn2C)cn1C)CC(=O)Nc1cn(C)c(C(=O)Nc2cc(C(=O)Nc3cc(C(=O)Nc4cc(C(=O)NCCCN(C)CCCNC(=O)c5cccc(C(=O)O)c5)n(C)c4)n(C)c3)n(C)c2)n1	64%
Nc1ccc(S(=O)(=O)Nc2cc(I)cc(I)c2)cc1	99%
Nc1nc2ccc(CNc3ccc(C(=O)NC(CC(=O)O)C(=O)O)cc3)cc2c(=O)[nH]1 (stereo not drawn)	65.6%
Cc1cn(C2CC(F)C(CO)O2)c(=O)[nH]c1=O (stereo not drawn)	93.1%
CN(C)C(=O)Nc1nc2cc(Cl)c(Cl)cc2[nH]1	33.9%
Cc1cccc(NC(=O)CCc2ccc(N3C(N)=NC(N)=NC3(C)C)cc2)c1	51.7%
COc1cc(/C=C/C(=O)c2c(C)[n+]([O-])c3ccccc3[n+]2[O-])ccc1O	155%

SMILES	growth
CCC1CN2C(=N1)c1ccccc1-c1cc(Cl)ccc12 (stereo not drawn)	26.6%
CC(C(C(=O)N1CCCCC1)N1CCCCC1)N1CCCCC1 (stereo not drawn)	116%
NC(CSC(c1ccccc1)(c1ccccc1)c1ccc(F)cc1)C(=O)O (stereo not drawn)	48.8%
CS(=O)(=O)OCC(COS(C)(=O)=O)C(c1ccccc1)c1ccccc1	106%
S=c1ssnc1-c1ccccn1	56.1%
O=C(Cn1c2ccccc2c2ccncc21)N/N=C/c1cc(O)c(O)c(O)c1	110%
CN(C)c1ccc(/C=N/N=C(N)N)cc1	81.9%
Cc1cc2c(cc1C)N(C(=O)CCl)CCN2C(=O)CCl	-72% (active)
O=C(O)c1cc2ccccc2cc1Nc1ccccc1	97.5%
O=C(Nc1ccccc1Cl)c1c[nH]c(=O)c(-c2ccc(N3CCCOC4(CC4)C3)cc2)c1	44.3%
Clc1ccc2c(c1)nnn1c3ncccc3c(Br)c21	77.1%
Cc1nssc1=S	109%
FC(F)(F)c1cn(CC2CNC2)c2ncnc(Cl)c12	110%
CN1CCN(Cn2nc(-c3cc(Cl)cc(Cl)c3Cl)n(/N=C/c3ccc(Cl)cc3)c2=S)CC1	94.5%
NC(N)=N/N=C/c1ccc([N+](=O)[O-])cc1	102%
CC1=C2C(=C[C@@](C)(CO)[C@@H]2OC(=O)N(C)CCN(C)C(=O)OC(C)(C)C)C(=O)[C@](C)(O)C12CC2	43.8%
Nc1nc(=S)ss1	106%
COC(=O)c1oc2c(C(C)=O)c(OCCN3CCCCC3)ccc2c1C	161%
Cc1cc[n+](CCCC[n+]2ccc(C)cc2)cc1	114%
